# According to PubChem BioAssay AID1671202 (University of Kansas High Throughput Screening Laboratory, 2021):
# The campaign covered roughly 190,000 compounds. About 6,900 (3.6%) were called active. The entries come from a sample that favours actives as a whole. Values without a mark were called inactive. Cut-off read from the data, not from the text of the source: active = inhibition above about 50%; inactive = the rest.
# Target: Huntingtin (Homo sapiens) (UniProt P42858)
# Experiment: mutant huntingtin-calmodulin interaction inhibitors – biochemical, AlphaScreen, primary screen (AID 1671202);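 note: 0% = both proteins with DMSO and 100% = one protein alone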
# Conditions: AlphaScreen His-mHTT/GST-CaM binding, luminescence; at 15 µM, active compounds read high
# Sequence of Huntingtin (Homo sapiens) (P42858 whole entry, looked up, stated change not applied): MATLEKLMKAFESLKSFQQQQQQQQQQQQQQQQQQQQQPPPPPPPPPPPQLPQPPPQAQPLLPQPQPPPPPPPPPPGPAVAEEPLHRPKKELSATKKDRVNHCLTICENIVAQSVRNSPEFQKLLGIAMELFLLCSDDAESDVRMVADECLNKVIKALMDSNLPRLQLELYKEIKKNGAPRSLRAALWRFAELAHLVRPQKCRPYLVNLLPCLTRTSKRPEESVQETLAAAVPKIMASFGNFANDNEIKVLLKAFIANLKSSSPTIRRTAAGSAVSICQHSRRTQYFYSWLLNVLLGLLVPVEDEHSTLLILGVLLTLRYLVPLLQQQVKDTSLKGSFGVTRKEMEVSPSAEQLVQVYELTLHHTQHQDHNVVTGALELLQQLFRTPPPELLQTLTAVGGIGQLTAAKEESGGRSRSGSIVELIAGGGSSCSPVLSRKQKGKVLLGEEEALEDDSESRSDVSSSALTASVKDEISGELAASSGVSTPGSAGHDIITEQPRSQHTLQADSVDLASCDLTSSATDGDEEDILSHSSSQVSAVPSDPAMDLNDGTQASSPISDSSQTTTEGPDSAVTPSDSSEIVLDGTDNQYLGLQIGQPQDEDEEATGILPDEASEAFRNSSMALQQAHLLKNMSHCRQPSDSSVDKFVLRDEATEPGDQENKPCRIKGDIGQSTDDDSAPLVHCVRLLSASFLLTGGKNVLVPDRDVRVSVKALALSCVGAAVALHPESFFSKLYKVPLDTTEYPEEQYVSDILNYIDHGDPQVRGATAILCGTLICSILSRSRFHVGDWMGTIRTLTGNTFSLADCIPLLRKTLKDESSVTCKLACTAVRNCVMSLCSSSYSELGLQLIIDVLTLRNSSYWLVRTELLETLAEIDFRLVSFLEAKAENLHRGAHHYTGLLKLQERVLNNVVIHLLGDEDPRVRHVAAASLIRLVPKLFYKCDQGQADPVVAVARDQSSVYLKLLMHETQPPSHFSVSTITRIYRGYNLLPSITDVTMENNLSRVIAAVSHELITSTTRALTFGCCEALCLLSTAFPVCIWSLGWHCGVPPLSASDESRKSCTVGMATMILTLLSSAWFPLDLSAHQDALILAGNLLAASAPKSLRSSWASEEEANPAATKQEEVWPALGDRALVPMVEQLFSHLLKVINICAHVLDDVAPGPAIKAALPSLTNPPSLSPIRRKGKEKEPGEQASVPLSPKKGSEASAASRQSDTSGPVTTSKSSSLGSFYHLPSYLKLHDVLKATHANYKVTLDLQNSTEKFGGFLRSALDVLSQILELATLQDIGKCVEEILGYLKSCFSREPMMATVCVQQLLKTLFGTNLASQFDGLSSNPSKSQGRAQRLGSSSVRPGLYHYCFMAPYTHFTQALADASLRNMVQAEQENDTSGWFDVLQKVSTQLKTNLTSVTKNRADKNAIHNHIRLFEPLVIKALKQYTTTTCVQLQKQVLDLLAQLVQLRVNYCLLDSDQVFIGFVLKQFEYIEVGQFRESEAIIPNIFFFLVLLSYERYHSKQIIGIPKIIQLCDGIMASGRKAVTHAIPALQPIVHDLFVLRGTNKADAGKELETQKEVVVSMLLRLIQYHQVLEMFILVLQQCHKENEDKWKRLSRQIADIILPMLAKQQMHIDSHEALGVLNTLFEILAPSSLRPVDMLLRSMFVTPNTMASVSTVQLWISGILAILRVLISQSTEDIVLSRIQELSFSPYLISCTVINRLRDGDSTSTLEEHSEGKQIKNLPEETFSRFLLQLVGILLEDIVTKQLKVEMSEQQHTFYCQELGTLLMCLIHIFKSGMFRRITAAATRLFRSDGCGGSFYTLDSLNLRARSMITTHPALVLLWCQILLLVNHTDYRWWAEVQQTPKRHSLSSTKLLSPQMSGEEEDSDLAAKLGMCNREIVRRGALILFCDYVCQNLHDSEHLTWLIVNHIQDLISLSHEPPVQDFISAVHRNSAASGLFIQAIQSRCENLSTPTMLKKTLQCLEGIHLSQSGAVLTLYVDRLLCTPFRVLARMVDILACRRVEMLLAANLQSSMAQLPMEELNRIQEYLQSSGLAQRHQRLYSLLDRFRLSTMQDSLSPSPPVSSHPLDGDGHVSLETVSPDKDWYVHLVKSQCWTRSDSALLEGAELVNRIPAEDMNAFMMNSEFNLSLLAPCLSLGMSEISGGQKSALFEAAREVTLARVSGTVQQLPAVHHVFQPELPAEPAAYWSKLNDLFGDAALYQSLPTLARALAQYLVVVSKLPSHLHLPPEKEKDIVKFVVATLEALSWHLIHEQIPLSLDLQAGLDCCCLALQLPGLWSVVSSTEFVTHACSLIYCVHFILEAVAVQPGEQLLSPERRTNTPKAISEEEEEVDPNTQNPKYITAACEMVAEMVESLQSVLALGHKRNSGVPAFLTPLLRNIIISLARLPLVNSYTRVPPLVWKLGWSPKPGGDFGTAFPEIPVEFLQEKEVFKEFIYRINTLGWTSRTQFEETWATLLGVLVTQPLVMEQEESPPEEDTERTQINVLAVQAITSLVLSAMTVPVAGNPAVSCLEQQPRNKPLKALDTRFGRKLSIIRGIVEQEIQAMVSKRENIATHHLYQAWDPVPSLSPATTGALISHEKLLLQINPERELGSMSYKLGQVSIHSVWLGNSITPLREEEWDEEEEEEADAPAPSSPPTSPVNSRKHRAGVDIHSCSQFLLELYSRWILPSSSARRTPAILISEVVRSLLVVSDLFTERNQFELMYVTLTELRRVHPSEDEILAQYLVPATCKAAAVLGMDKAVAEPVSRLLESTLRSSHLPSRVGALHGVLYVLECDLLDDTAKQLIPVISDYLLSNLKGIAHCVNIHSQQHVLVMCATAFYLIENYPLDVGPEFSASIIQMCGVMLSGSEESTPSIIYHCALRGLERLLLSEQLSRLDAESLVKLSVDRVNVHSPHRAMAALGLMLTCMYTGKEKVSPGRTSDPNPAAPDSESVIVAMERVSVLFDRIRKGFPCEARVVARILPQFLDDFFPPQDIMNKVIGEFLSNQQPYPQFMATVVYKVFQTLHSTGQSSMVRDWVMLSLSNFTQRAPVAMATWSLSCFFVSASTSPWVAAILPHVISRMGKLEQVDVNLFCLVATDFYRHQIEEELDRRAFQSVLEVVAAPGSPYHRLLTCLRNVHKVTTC
row,Structure (SMILES),inhibition
1,CCCNC(=O)C1CCN(c2nc3ccsc3c(=O)n2Cc2ccccc2)CC1,-1.4%
2,O=C(CCC(=O)N1CC2CCCN2c2ccccc21)NCCCN1CCCCC1 (centres undefined),7.41%
3,O=C(CSc1nc(-c2ccccc2)nc2c1CCCC2)c1ccc(O)c(O)c1,52% (active)
4,O=C(CNc1ccccc1-c1nc2ccccc2[nH]c1=O)NC1CCCCCCC1,-7%
5,O=C(Cc1ccc2c(c1)OCO2)N1CCC(Oc2nc3ccccc3s2)CC1,61.1% (active)
6,COc1cccc(C2CC(c3ccc(C)cc3C)=NC3(CCN(C(C)=O)CC3)N2)c1O (centres undefined),7.51%
7,O=C(/C(=C1\Nc2ccc([N+](=O)[O-])cc2N1)[N+](=O)[O-])N1CCCCC1,8%
8,CC(C)N1C(=O)C(C)N(C(=O)NCc2ccc(F)cc2)c2cccnc21 (centres undefined),10.9%
9,CC1CC(C)CN(CC(O)COc2ccc(C34CC5CC(CC(C5)C3)C4)cc2)C1 (centres undefined),65.1% (active)
10,O=C(COc1coc(CN2CCc3ccccc32)cc1=O)NCc1ccco1,19.5%
11,CCC(=O)N1CCN(c2nc3c(s2)CC(C(=O)Nc2cc(C)ccc2C)CC3)CC1 (centres undefined),18.3%
12,COc1cccc(C(=O)NCC2Cc3cc(OC)ccc3O2)c1 (centres undefined),-0.8%
13,COc1cc2c(cc1NC(=O)c1ccc(OC)c(OC)c1OC)oc1ccccc12,-2.6%
14,Cc1ccc(C(=O)N2CCc3sc(C(=O)NCCC(C)C)cc3C2)cc1,-0.52%
15,CCN(CC)c1ncc2c(n1)CCC(C(=O)N(C)c1ccc(C)c(C)c1)C2 (centres undefined),25.8%
16,CNC(=O)C(=O)Nc1ccc(OC)cc1,2%
17,C[C@H]1CCC(=O)N([C@H](CSc2ccccc2)Cc2ccccc2)CC1,-8.3%
18,COCc1cc(C)nc2sc(C(=O)N(c3ccccc3)c3ccccc3)c(N)c12,-19%
19,O=C(NCc1cccnc1)c1cnn2c1NC(c1cccs1)CC2C(F)(F)F (centres undefined),4.91%
20,CCN1CCN(CC(O)COc2ccc(C34CC5CC(CC(C5)C3)C4)cc2)CC1 (centres undefined),50.3% (active)
21,COc1ccc(N2CCN(CC(O)COC34CC5CC(CC(C5)C3)C4)CC2)cc1 (centres undefined),27.7%
22,CNC(=O)N1CCc2nc3cc(-c4ccc(OC)cc4)[nH]n3c(=O)c2C1,9.34%

row,Structure (SMILES),inhibition
1,O=C(Nc1ccc(Cl)cc1)c1cc2n(n1)C(C(F)(F)F)CC(c1cccs1)N2 (centres undefined),-2%
2,CC1CCN(CC(O)COC2CC3CCC2(C)C3(C)C)CC1 (centres undefined),-1.1%
3,CC(=O)Nc1ccc(NC(=O)c2ccc(N(C)C)cc2)cc1,5.9%
4,COCCN1C(=O)c2ccccc2C(C(=O)NCC2CCCO2)C1c1ccc(F)cc1 (centres undefined),0%
5,CC(=O)Nc1ccc(C(=O)N2CCN(c3cccc(Cl)c3)CC2)cc1,83.1% (active)
6,Cc1cc2[nH]c(C(=O)Nc3ccccc3F)c(CN3CCOCC3)c2s1,23%
7,O=C(CSc1nccn1-c1ccccc1)Nc1ccccc1C(F)(F)F,18%
8,CC1CCN(c2ccc([N+](=O)[O-])c(SCCO)c2)CC1,24%
9,COc1ccc(-c2nc(SCC(=O)Nc3ccc(OC(F)(F)F)cc3)[nH]c(=O)c2C#N)cc1,14%
10,O=C(NC1CC2CC1CN2C(=O)c1ccc(C(F)(F)F)cc1)c1cccnc1 (centres undefined),6.1%
11,Cc1ccc(OCC(O)CNC2CCCCC2)cc1 (centres undefined),-7.1%
12,Cc1sc2ncnc(N3CCN(c4ccccn4)CC3)c2c1-c1ccc(F)cc1,0.3%
13,COc1ccc(-c2noc(C3CCN(CC(=O)Nc4ccc(C)c(F)c4)CC3)n2)cc1,-6.73%
14,Cc1nc(N)sc1-c1csc(Nc2cccc([N+](=O)[O-])c2)n1,91.9% (active)
15,Cc1cccc(OCC(=O)N2CCCC(OCc3nc(C)no3)C2)c1 (centres undefined),-7.37%
16,Clc1ccccc1C1CC(c2ccccc2)n2ncnc2N1 (centres undefined),3.6%
17,CN(C)c1ccc(C2Nc3ccccc3NC3=C2C(=O)CC(c2ccc(Cl)cc2)C3)cc1 (centres undefined),63% (active)
18,CCCC(=O)N1CCc2c(c(C(=O)NCc3cccc(C)c3)nn2C)C1,35.7%
19,Cc1ccc(N2CCC(C(=O)NCc3ccc(F)cc3)C2=O)cc1Cl (centres undefined),-0.5%
20,Cc1[nH]nc(-c2ccsc2)c1NC(=O)Cc1ccccc1,-4%
21,COc1cc(NCCCCN2C(=O)c3ccccc3C2=O)c2nccc(C)c2c1,4%
22,COc1cccc(C=C2Oc3c(ccc(O)c3CN3CCN(C)CC3)C2=O)c1,18.1%

row,Structure (SMILES),inhibition
1,O=C(Nc1ccc(NC(=O)c2ccc([N+](=O)[O-])cc2Cl)cc1)c1ccco1,-2.2%
2,COc1cc(CN2CCC(O)CC2)ccc1OCc1ccccc1,-5.7%
3,CCN(CC)CCNC(=O)c1cn(C2CCCCC2)c(=O)c2c1c1ccccc1n2C,6%
4,CCSc1nc2ccccc2c(=O)n1C,-11.7%
5,Cc1ccc(CN2CCCn3nc(C(=O)NCc4ccccc4Cl)cc3C2=O)cc1,-2.01%
6,O=C1NC(=O)/C(=C\c2ccc(-c3cccc(Cl)c3)o2)S1,58% (active)
7,O=C(Cc1ccccc1)NC(c1ccc(Cl)cc1)c1ccc2cccnc2c1O (centres undefined),99% (active)
8,Cc1ccccc1OCC(=O)Nc1nnc(C2CC(=O)N(c3ccccc3)C2)o1 (centres undefined),-0.23%
9,CCNc1cc(N2CCCC(CCC(=O)N3CCN(c4ccccn4)CC3)C2)ncn1 (centres undefined),1.12%
10,Cc1cc2[nH]c(C(=O)Nc3cc(F)c(F)c(F)c3)c(CN(C)C)c2s1,8.9%
11,Cn1c(COc2ccc(Cl)cc2)nc2ccccc2c1=O,61.9% (active)
12,O=C(CC1COc2ccccc2NC1=O)Nc1ccc(C(F)(F)F)cc1 (centres undefined),-6.9%
13,COc1ccc(Cl)cc1C(=O)N1CCN(c2ccc3nnc(-c4ccco4)n3n2)CC1,72% (active)
14,O=C(c1cccc(OCC2CCCN(C(=O)c3ccccc3F)C2)c1)N1CCCCC1 (centres undefined),-4.06%
15,COc1cc(/C=C2\C(C)=C(C#N)c3nc(N)c(C#N)c(C)c32)ccc1O,60% (active)
16,COc1ccc(C(=O)Nc2cccc(NC(=O)c3ccc(Cl)cc3Cl)c2)cc1,4.1%
17,CC(C)Cn1cc2c3c(cccc31)CN(C(=O)Nc1ccc(F)cc1)CC2,0.25%
18,COc1ccc(Br)cc1C=C(NC(=O)c1cc(OC)c(OC)c(OC)c1)C(=O)N1CC2CC(C1)c1cccc(=O)n1C2 (centres undefined),73.4% (active)
19,O=C(c1cccc2c1CCN2C(=O)C1CC1)N1CCOCC1,-4.9%
20,CCC(=O)NCc1csc(C2CCN(C(=O)c3cccs3)CC2)n1,5.45%
